Bioassay records (PubChem BioAssay)
DRD3 agonist – qHTS of D3 Dopamine Receptor Agonist: qHTS. D(3) dopamine receptor (Homo sapiens), P35462. D3R DiscoveRx beta-arrestin cells, luminescence, 90 min. max activation, %. 410,000 tested, 0.58% active. AID 652048, 2013; in the data active = max activation above about 30%; note: 0% is about no effect
Target sequence (P35462 whole entry, looked up): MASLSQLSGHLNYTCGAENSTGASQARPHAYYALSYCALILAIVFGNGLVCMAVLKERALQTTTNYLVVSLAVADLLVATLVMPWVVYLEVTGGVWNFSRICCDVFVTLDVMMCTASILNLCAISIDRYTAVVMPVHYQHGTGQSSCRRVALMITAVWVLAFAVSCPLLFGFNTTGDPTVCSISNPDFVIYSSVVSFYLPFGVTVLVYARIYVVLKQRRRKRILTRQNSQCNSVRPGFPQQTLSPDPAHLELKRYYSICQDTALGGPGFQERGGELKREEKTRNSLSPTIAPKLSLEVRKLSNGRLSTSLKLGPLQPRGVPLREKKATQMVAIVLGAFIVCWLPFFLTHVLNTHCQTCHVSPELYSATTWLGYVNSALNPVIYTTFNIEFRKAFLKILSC
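Cells at 1500/well, incubated overnight, then treated with pinned compounds (dopamine as control) for 90 min at 37 degrees C. DiscoveRx reagent added for 30 - 60 minutes at room temperature; luminescence read.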
D1 potentiator – Potentiators of Human D1 Dopamine Receptor: qHTS; D(1A) dopamine receptor (Homo sapiens), P21728; HEK293 TREx D1 cells, calcium flux, dopamine EC20 potentiation; potentiation, % at 10 µM; 360,000 tested, 0.036% active; in the data active = potentiation above about 30%; note: 0% is about no effect
D3 antag – qHTS of D3 Dopamine Receptor Antagonist: qHTS; D3R cells, DiscoveRx beta-arrestin luminescence, antagonist mode; active compounds read low; max response, negative = inhibition, %; 360,000 tested, 2.5% active; D(3) dopamine receptor (Homo sapiens), P35462; in the data active = max response below about -50%; note: % is set by controls: 0 for no effect and ±100 for the full control effect
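Cells plated overnight at 1500 cells/well, then exposed to library compounds with dopamine controls for 90 minutes at 37 degrees C. DiscoveRx reagent added for 30–60 minutes at room temperature; luminescence read, quantitative HTS format.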
D1 antag – Antagonist of Human D 1 Dopamine Receptor: qHTS; activity change, negative = inhibition, % at 10 µM; AID 504652, 2011; HEK293 TREx D1 cells, calcium flux, dopamine EC80; active compounds read low; 360,000 tested, 3.2% active; in the data active = activity change below about -30%; note: % is set by controls: 0 for no effect and ±100 for the full control effect
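Tetracycline-induced HEK293 Trex D1 cells, force-coupled to calcium, dye-loaded; compounds added and read 180 s, then EC80 dopamine added and calcium flux tracked kinetically another 180 s.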
D1 agonist – Allosteric Agonists of the Human D1 Dopamine Receptor: qHTS. D(1A) dopamine receptor (Homo sapiens), P21728. AID 504660, 2011. HEK293 T-REx D1 cells, calcium flux, agonist mode. activation, % at 2 µM. 360,000 tested, 1% active; in the data active = activation above about 30%; note: 0% is about no effect
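Tetracycline-induced HEK293 TREx D1 cells, force-coupled to calcium signalling, were dye-loaded with a no-wash calcium kit. Compound was pin-added after a 10 s baseline. Fluorescence was read kinetically at 1 cycle/s for 180 s, with calcium rises flagged as agonism.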
* marks the source's active call; other numbers are inactive results; ? = inconclusive; nt = no result shown. This is a sample that favours compounds with a hit; in the whole collection about 6.1% have one here.

SMILES | DRD3 agonist | D1 potentiator | D3 antag | D1 antag | D1 agonist
c1ccc(C2Nc3cccc4cccc(c34)N2)cc1 | 2 | -5 | 7 | -12 | 3
CCOC(=O)CSc1nc2sc3c(c2c(=O)n1-c1ccc(OCC)cc1)CCN(C)C3 | 5 | -8 | 0 | 6 | 30*
Cc1ccc(NC(=O)CNC(=O)N2CC(=O)Nc3ccccc32)cc1F | -4 | -10 | -16 | -2 | 3
N#CC[C@H](c1ccccc1)N1CCN(Cc2ccccc2)CCC1=O | 34* | -3 | -10 | 0 | 1
CC(C)N1CCN(CC2COc3ccccc3O2)CC1 (stereo unspecified) | 3 | -7 | -50* | 17 | 5
CN1CCC(=C2c3ccccc3CCc3cccnc32)CC1 | -25 | nt | nt | nt | nt
COc1ccccc1N1CCN(CCC(=O)Nc2cccc(F)c2)CC1 | -24 | -3 | -111* | -3 | 0
COc1cc(NC(=NS(=O)(=O)c2ccccc2)c2ccccc2)ncn1 | -30 | nt | -100* | nt | nt
Cn1c(=O)n(C)c2cc(NC(=O)COc3ccc(Cl)cc3)ccc21 | 5 | -6 | 24 | -33* | 18
Cc1ccc(S(=O)(=O)c2nc(S(=O)(=O)c3ccc(C)cc3)c(N3CCN(CCO)CC3)s2)cc1 | -18 | 1 | -92* | -4 | 5
CS(=O)(=O)N(CC(=O)N1CCCC1)c1ccc(Cl)cc1Cl | 0 | -6 | -5 | -11 | 3
Cc1ccc(CN2C(=O)CN(C3CCCCCC3)C(=O)C2c2ccc(F)cc2)cc1 (stereo unspecified) | 2 | -3 | nt | 5 | -1
COc1ccnc(Oc2ccc(Cl)cc2)c1C#N | 4 | -7 | 3 | -35* | 0
NC(=O)CN1CCN(c2cccc(Cl)c2)CC1 | 7 | -3 | 1 | 20 | 8
CCOC(=O)c1ccc(Nc2nc(=O)c3cccnc3s2)cc1 | 3 | 3 | -70* | 12 | -1
CCOc1cc(CN2CCN(CCOCCO)CC2)ccc1OC | 1 | -8 | -16 | 10 | 1
COc1ccc(C[C@H]2CN3C(=NC[C@@H]3Cc3ccc(O)cc3)N2CCNC(=O)c2ccc(C)c(Br)c2)cc1 | -67 | -5 | -98* | 3 | -3
CCc1ccccc1Nc1nn2c(=O)c3ccc(C(=O)NCc4cccs4)cc3nc2s1 | -14 | -1 | nt | 15 | 6
CCCN1C2CCCC1CC(NC(=O)c1ccccc1OCC)C2 (stereo unspecified) | -6 | -2 | ? | -81* | 1
Cc1nc2nc(SCC(=O)NCCc3ccc(Cl)cc3)nn2c(C)c1Cc1ccccc1 | 0 | 1 | nt | -10 | 4
O=[N+]([O-])c1ccc(OCC(O)CN(CCO)CCO)cc1 (stereo unspecified) | 6 | -1 | -14 | -35* | 4
CCCCCn1cc2c(c1-c1ccc(Br)cc1)c(=O)n(C)c(=O)n2C | 10 | -2 | nt | 2 | 1
C=CCn1c(CCCOc2ccc(Cl)cc2Cl)n[nH]c1=S | 9 | -4 | 7 | -46* | 4
CN1CCN(c2nc(Nc3ccccc3)nc(N)c2[N+](=O)[O-])CC1 | -39 | -4 | -67* | 0 | 1
O=C(CSc1ccc(-c2cccs2)nn1)Nc1cccc(F)c1 | -10 | -8 | nt | -28 | 20
SMILES | DRD3 agonist | D1 potentiator | D3 antag | D1 antag | D1 agonist
CCOC(=O)N1CCN(C(=O)c2cnn(-c3cccc(F)c3)c2-n2cccc2)CC1 | 2 | -1 | nt | 0 | 1
CCOC(=O)C(=Cc1ccc(-n2cncn2)cc1)C(=O)OCC | -17 | -4 | -64* | 2 | 2
COc1ccc(OC)c(CNC(=O)c2cnc3c(C)cccn3c2=O)c1 | 6 | 2 | nt | 16 | 1
Cc1cccc(C)c1OCCn1c(CCNC(=O)C2CCCCC2)nc2ccccc21 | -25 | 3 | nt | 0 | 13
Cc1c(NC(=O)c2cc(-c3cccs3)nc3ccccc23)c(=O)n(-c2ccccc2)n1C | 4 | -5 | 26 | -16 | 0
COc1ccc(-c2[nH]ncc2/C=N/NC(=O)c2ccc(Br)cc2)c(OC)c1 | -38 | -11 | -66* | 1 | 1
Cc1cc(C(=O)Nc2ccccn2)no1 | 33* | 0 | 15 | -1 | 2
CC(C)(C)c1ccc(OCC(O)CN2CCN(c3ccccn3)CC2)cc1 (stereo unspecified) | 64* | 0 | 0 | 15 | 3
Cc1ccc(N(CC(=O)Nc2cc(C)ccc2C)S(C)(=O)=O)cc1 | 2 | 1 | -2 | -38* | 3
N#CC1=C(N)Oc2cc(N)ccc2C1c1cccc(F)c1 (stereo unspecified) | 6 | -4 | -12 | -7 | 7
CC1=CN2C(=N)/C(=C\c3cn(CCCOc4ccccc4)c4ccccc34)C(=O)N=C2S1 | -7 | -5 | 0 | -21 | 31*
COc1ccc(S(=O)(=O)c2cn(Cc3ccccc3)c3cc(N4CCCC4)c(F)cc3c2=O)cc1 | -12 | -1 | nt | -19 | 4
CCOc1ccc(NC(=O)CSc2nnc(-c3ccc(C)cc3)c(-c3ccc(C)cc3)n2)cc1 | -9 | -1 | nt | 2 | -4
O=C(O)c1ccc(NC(=S)N2CCCCC2)cc1 | -1 | -8 | 5 | -73* | 0
COCCN1C(=O)/C(=C/c2ccc(N3CCCC3)cc2)SC1=S | 0 | 0 | -8 | -1 | 258*
CN1CCN(C2=C(Cl)C(=O)N(Cc3ccccc3)C2=O)CC1 | -11 | -7 | -13 | -14 | 8
Cc1ccc(C(=O)/C=C/c2cn(CC(O)CN3CCCCCC3)c3ccccc23)cc1 (stereo unspecified) | -21 | -3 | nt | -24 | 59*
CC(=O)c1ccc(NC(=O)CSc2nccn2Cc2ccc3c(c2)OCO3)cc1 | -21 | -3 | nt | -12 | 5
CCOc1nc(C)ccc1-c1noc(CC)n1 | 4 | -2 | 12 | -38* | 3
COc1cc(C2C(=O)N(C3CCCCC3)CC(=O)N2Cc2ccc(C)cc2)ccc1OC(C)C (stereo unspecified) | -21 | 5 | nt | -6 | -1
O=c1cc(CN2CCCCCC2)nc2sccn12 | -6 | -2 | -5 | 0 | 3
CCc1ccc(CN2CCC(n3nccc3NC(=O)C3CCCC3)CC2)cc1 | -31 | 32* | 1 | 68 | 9
COc1cccc(NC(=O)Cn2nnc(-c3nc(-c4ccccc4)no3)c2N)c1 | -1 | -5 | nt | -2 | 1
CCCSc1nc(-c2ccc(OC)cc2)cc(-c2ccccc2OC)c1C#N | -3 | 3 | nt | -10 | 8
